# NPC1 prom act: qHTS Assay for NPC1 Promoter Activators; Huh7 NPC1 promoter luciferase reporter, 24 h; Potency, µM (titrated, usually from 9.22 µM), inactives show at the top dose activation, most hits filed as activators; 2.4% of 320,000 active; AID 485313, 2010; also: % of control where 0% means no effect; nearly all actives have a fitted effect of over 60% in size
#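 Readout is luciferase luminescence, reflecting NPC1 promoter activation in stably transfected Huh7 cells after 24 h compound exposure at 37 °C in reduced-serum medium with 10% FBS.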
# Rab9 promoter act: qHTS Assay for Rab9 Promoter Activators; Potency, µM (series often up to 9.22 µM), for the others: at the highest dose activation, negative = inhibition, most hits filed as activators; 2.8% of 320,000 active; AID 485297, 2010; Huh7 Rab9 promoter-luciferase reporter, luminescence, 24 h; also: % of control where 0% means no effect; nearly all actives have a fitted effect of over 60% in size
#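 Luciferase signal after 10 min detection reagent at ambient indicates Rab9 promoter upregulation; stably transfected Huh7 cells were treated 24 h with compound in DMSO at 37 °C, 5% CO2.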
# ELG1 repair inh: qHTS screen for small molecules that inhibit ELG1-dependent DNA repair in human embryonic kidney (HEK293T) cells expressing luciferase-tagged ELG1. HEK293T ELG1-luciferase reporter, luminescence, 16 h; DNA damage induced by 5-fluorouridine. Potency, µM (top dose mostly 46.1 µM), without a hit: at the highest dose activity change, negative = inhibition, most hits filed as inhibitors. 2.3% of 330,000 active; also: % is scaled to controls: 0 for no effect and ±100 for the full control effect; nearly all actives have a fitted effect of over 55% in size
#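 Luminescence from the luciferase reporter, measured 30 min after ONE-Glo reagent at room temperature, was the read-out. Beforehand, 2,000 cells per well were exposed for 16 hr at 37 °C to 5-fluorouridine together with compound or vehicle.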
# SMN2 splice enh: qHTS Assay for Enhancers of SMN2 Splice Variant Expression; HEK293 SMN2-luciferase splicing reporter, luminescence, 30-36 h; Potency, µM (highest dose often 46.1 µM), for the others: at the top dose activity change, positive = activation, hits mostly activators; 2.8% of 210,000 active; also: % of control where 0% means no effect; nearly all actives have a fitted effect of over 55% in size
#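 qHTS luciferase splicing reporter: luminescence rises when SMN2 exon 7 is included in transfected HEK293 cells. Compound exposure lasted 30-36 h at 37C, with 4.5 mM final sodium butyrate as control, followed by a ONE-Glo read.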
# FLuc modulator: qHTS profiling assay for firefly luciferase inhibitor/activator using purifed enzyme and Km concentrations of substrates (counterscreen for miR-21 project); Luciferin 4-monooxygenase (Photinus pyralis), P08659; purified FLuc, Km substrates, luminescence inhibition; Potency, µM (titrated, usually from 57.5 µM), for the others: at the top dose activity change, negative = inhibition, most hits filed as inhibitors; 6.9% of 360,000 active;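 also: plate controls were vehicle for no effect and reference inhibitor for full effect; nearly all actives have a fitted effect of over 55% in size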
# Target sequence (P08659 whole entry, looked up): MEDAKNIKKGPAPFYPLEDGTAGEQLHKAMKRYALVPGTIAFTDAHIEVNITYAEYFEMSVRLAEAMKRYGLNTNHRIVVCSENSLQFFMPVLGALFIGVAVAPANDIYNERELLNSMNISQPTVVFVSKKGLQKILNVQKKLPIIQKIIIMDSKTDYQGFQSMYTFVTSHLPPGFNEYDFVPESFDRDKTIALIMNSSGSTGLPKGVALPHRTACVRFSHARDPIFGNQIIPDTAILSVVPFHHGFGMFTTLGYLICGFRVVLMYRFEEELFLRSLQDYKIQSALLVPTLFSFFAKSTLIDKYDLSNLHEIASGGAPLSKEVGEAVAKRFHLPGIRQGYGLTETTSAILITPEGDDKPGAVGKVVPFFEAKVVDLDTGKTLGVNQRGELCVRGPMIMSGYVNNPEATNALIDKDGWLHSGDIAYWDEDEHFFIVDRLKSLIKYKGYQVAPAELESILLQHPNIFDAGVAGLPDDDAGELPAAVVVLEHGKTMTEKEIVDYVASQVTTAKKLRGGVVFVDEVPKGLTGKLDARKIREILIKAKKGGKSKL
#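 Purified P. pyralis luciferase (10nM final) with 10uM D-luciferin and 10uM ATP (Km levels) in 50mM Tris acetate pH 7.5, 10mM Mg acetate, 0.01% Tween-20, 0.05% BSA; qHTS 6-point titration, ~60 µM downward; luminescence read.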
# ELG1 genotox: qHTS screen for small molecules that induce genotoxicity in human embryonic kidney (HEK293T) cells expressing luciferase-tagged ELG1; HEK293T ELG1-luciferase reporter, luminescence, 16 h; Potency, µM (series often up to 46 µM), for the others: at the top dose activity change, positive = activation, usual class: activators; 1.3% of 330,000 active; also: % of control where 0% means no effect; nearly all actives have a fitted effect of over 60% in size
#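 Reporter readout depends on ELG1 protein level, which increases with genetic stress. After 16 hr compound exposure at 37 °C, luciferase activity was quantified using ONE-Glo.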
# Numbers without * were called inactive; ? = inconclusive; / = not tested or not shown; [ ] = remark or other dose. The list is not random: actives were taken first. Their share in the collection is about 9.2%. Calls follow the shape of the dose curve; as a rule, active = well fitted curve in the direction sought with a large enough effect; inconclusive = small, poorly fitted or top-dose-only effect, or another doubt; inactive = no such curve, though single readings can be large; an effect the other way counts as inactive or inconclusive. Potency is read from the fitted curve at half-maximal effect.
SMILES,NPC1 prom act,Rab9 promoter act,ELG1 repair inh,SMN2 splice enh,FLuc modulator,ELG1 genotox
COc1ccc(Br)c(C(=O)OCC(=O)NC2CCCCCC2)c1,0%,0%,-21%,/,?,-1%
COc1ccccc1/C=C/C(=O)Nc1nc(N)n(-c2ccccc2)n1,-2%,0%,?,/,19µM*,-1%
CCOC(=O)c1cn2nc(Oc3ccccc3)ccc2n1,2.2µM*,2.8µM*,?,/,15µM*,?
COc1ccccc1C(=O)NCC(=O)Nc1ccc2c(c1)OCO2,0%,15%,19%,/,-9%,0%
CSc1ncccc1C(=O)OCC(=O)c1ccccc1Br,1%,-2%,-11%,-6%,8.5µM*,10%
O=C(CCc1ccccc1)Nc1ccc2c(c1)OCCO2,3.2µM*,1.8µM*,?,13µM*,6µM*,?
Cc1ccc(C(=O)Nc2cccc(C(=O)N/N=C/c3ccccc3F)c2)cc1,2µM*,1.6µM*,?,/,5.4µM*,?
CCc1ccc(-c2nc(SCC(=O)NC3CC3)n[nH]2)cc1,-2%,15%,?,/,13µM*,?
COc1ccc(S(=O)(=O)N2CCOCC2)cc1NC(=O)COC(=O)C1CC1C (stereo not drawn),-2%,1%,11%,/,4%,-3%
COc1ccc(CC(=O)Nc2cccc(C(=O)Nc3cccc(C)c3)c2)cc1,-2%,0%,-11%,/,-6%,5%
COc1ccccc1N(C(=O)CCl)c1cn(C(C)=O)c2ccccc12,-44%,-52%,12µM*,/,-2%,-18%
CCn1c(COC(=O)CNC(=O)c2ccccc2F)nc2cc(S(=O)(=O)N(C)C)ccc21,0%,-5%,4%,/,2%,-2%
O=C(NC(=S)NCc1ccccc1)C1CCCCC1,-2%,-2%,-4%,26%,4%,-4%
Cc1csc2nc(COC(=O)CNC(=O)c3ccc(F)cc3)cc(=O)n12,/,/,/,/,-8%,/
CC[C@]12c3[nH]c4cc(-c5ccco5)ccc4c3CCN1C(=O)[C@@H](CC(=O)NC(C)(C)C)C[C@@H]2C(=O)N1CCN(C(=O)c2ccco2)CC1,/,/,-24%,/,/,5%
CN(C)/C=N/c1nc(-c2ccc3c(c2)OCO3)cs1,4µM*,3.5µM*,?,14µM*,17µM*,?
COc1cccc(NC(=O)c2ccccc2F)c1,4µM*,3.5µM*,?,/,6µM*,4.6µM*
CCOC(=O)N1CCc2c(sc3c2c(=O)n(CCc2ccccc2)c(=O)n3Cc2ccc(C)cc2C)C1,/,/,/,3%,0%,/
CC1CCC(NC(=O)CN2C(=O)NC3(CCCCCC3)C2=O)CC1 (stereo not drawn),1%,0%,16%,/,5%,-2%
COc1cc(C(=O)Nc2cccc3cccnc23)cc(OC)c1OC,1%,-6%,21µM*,-7%,-9%,-8%
O=C(OCC(F)(F)F)c1cccc(COc2ccc3ccccc3c2)c1,1µM*,?,?,0.45µM*,3.4µM*,?
CCOC(=O)C1CCN(CC(=O)Nc2c(C(=O)OC)[nH]c3ccc(Cl)cc23)CC1,-12%,-22%,21µM*,-69%,-2%,-19%
CCN1CCN(C(=O)c2cc3c(-c4ccc(Cl)cc4)nn(C)c3s2)CC1,8%,7%,-20%,0%,-1%,2%
C=CCn1cccc(C(=O)Nc2ccc(OC)c(OC)c2)c1=O,12%,3%,-3%,-17%,?,9%
COc1cccc(NC(=O)c2cccc(C(=O)Nc3cccc(OC)c3)n2)c1,-4%,-2%,?,/,?,2%
CCOc1ccc(C(=O)Nc2cccc(C(=O)O)c2)cc1Cl,?,?,?,0.56µM*,0.24µM*,-10%
CCC(C)(C)C(=O)O[C@H]1C[C@@H](C)C=C2C=C[C@H](C)[C@H](CC[C@@H]3C[C@@H](O)CC(=O)O3)[C@H]21,2%,-3%,-3%,/,1%,6%
